The whole screen tested about 350,000 compounds, of which about 31,000 (8.9%) were called active. Roughly 15% stayed inconclusive and do not appear here. The full list was thinned out, with actives kept by preference. Values without a mark were called inactive. Calls come from the whole dose curve; as a rule, active = well fitted inhibition curve with a large enough effect; inconclusive = small, poorly fitted or top-dose-only effect; inactive = no such curve, though single readings can be large or run the other way.
% is set by controls: 0 for no effect and ±100 for the full control effect; potency is the fitted concentration of half-maximal effect.

In the experiment the target is Histone-lysine N-methyltransferase EHMT2 (Homo sapiens) (UniProt Q96KQ7). The experiment can be described thus: qHTS Assay for Inhibitors of Histone Lysine Methyltransferase G9a. Note: nearly all actives have a fitted effect of over 75% in size. The settings on record: G9a H3K9 monomethylation, AlphaScreen, 2 h; series mostly up to 59 µM; activity, negative = inhibition: at the top concentration. From the text: Methylated lysines, on the N-terminal tails of histone proteins serve as epigenetic markers to recruit factors that can then modify local chromatin structure to lead to functional consequences. G9a and other members of the SUV39 family of the SET domain-containing superfamily of histone lysine methyltransferases (HMT) have been identified to specifically methylate Lys9 of histone H3 (H3K9). G9a catalyzes the mono- and di-methylation of H3K9 in mammalian euchromatic regions, where the resulting H3K9me2 is indicative of transcriptional repression. […] The inhibition of G9a will result in transcriptional activation and work synergistically with DNA methyltransferase and histone deacetylase inhibitors, to kill cancer cells. This qHTS assay for identification of G9a inhibitors is a chemiluminescence based AlphaScreen (PerkinElmer). Methylation of biotinylated-histone peptide is measured through specific antibody-based detection, in conjunction with streptavidin-coated donor and anti-IgG antibody-coated acceptor beads. The method is particularly well suited for detection of inhibitors acting by the desired histone peptide competitive mechanism and is applicable to testing other HMTs. Although AlphaScreen has significant advantages with its utility in a variety of epigenetic target assays, the primary screening data provided in this deposition should be used with caution due to the prevalence of screening artifacts. An AlphaScreen counterscreen is highly recommended to be run against any putative actives to eliminate non specific artifacts. Alternatively, one can use other AlphaScreen assays in PubChem to filter out promiscuous hits. Quinn et al. A chemiluminescence-based method for identification of histone lysine methyltransferase inhibitors. Mol Biosyst 6(5): 782-8. 2010. PMID: 20567762 [2] Baell,Holloway. New substructure filters for removal of pan assay interference compounds (PAINS) from screening libraries and for their exclusion in bioassays. J Med Chem. 53(7):2719-40. 2010. PMID: 20131845 NIH Molecular Libraries Probe Production Network [MLPCN] NIH Chemical Genomics Center [NCGC] Structural Genomics Consortium (SGC) NIH Grant: 5U54 MH084681-02
Chain of Histone-lysine N-methyltransferase EHMT2 (Homo sapiens) (Q96KQ7 913-1193 limits assumed): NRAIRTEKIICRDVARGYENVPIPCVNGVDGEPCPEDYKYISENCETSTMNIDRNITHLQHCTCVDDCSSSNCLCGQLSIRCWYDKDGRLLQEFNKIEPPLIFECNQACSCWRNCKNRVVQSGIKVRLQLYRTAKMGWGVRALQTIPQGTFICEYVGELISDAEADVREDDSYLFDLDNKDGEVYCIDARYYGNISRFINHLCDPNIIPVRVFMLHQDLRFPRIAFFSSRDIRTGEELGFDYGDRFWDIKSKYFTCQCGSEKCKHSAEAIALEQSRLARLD
To each well of a 1,536w plate, 2ul of HMT enzyme (final 20nM) were added, using a nanoliter dispenser. The G9a- and GLP-inhibitor BIX-01294 (CID: 25150857) are used as an intraplate control, with a 16-point titration in duplicate. A Kalypsys pin-tool transferred 23nl of library compound solution in DMSO to each well. Following a 15 min incubation of enzyme with compounds at room temperature, 1ul mixture of b-H3K9 peptide substrate (final 500nM) and SAM cofactor (final 20uM) were added. Reactions were allowed to proceed at room temperature for 2 hours. Methylated b-H3K9 peptide product was detected with 0.5 ug/mL rabbit polyclonal anti-monomethyl histone H3K9 antibody (Abcam Inc., Cambridge, MA) and 20 ug/mL each streptavidin-coated donor and anti-rabbit IgG acceptor AlphaScreen beads. Antibody and beads were added in a 1ul dispense, for a final volume of 4ul, and plates were incubated, protected from the light, for 10 min at room temperature. Microplates were then read on an EnVision multilabel plate reader using the 1,536 plate HTS AlphaScreen aperture (excitation time 80 ms, measurement time 240 ms).
On the technique in general: Quantitative high-throughput screening tests each substance at several concentrations.
Turning to `Cc1cccc(N2CCN(C(=O)/C=C/c3ccco3)CC2)c1C`, the Potency is 11.2 µM (active).
`CC(C)c1ccc2oc(-c3cc(NC(=O)c4cccs4)ccc3Cl)nc2c1`: the “activity, negative = inhibition” value was 15.9%.
Turning to `CCOc1ccc(C(=O)Nc2ccc3nc4c(c(Nc5ccccc5OC)c3c2)CCCC4)cc1`, the “activity, negative = inhibition” value is -44%.
On to `COc1ccc(N(Cc2ccc(N(C)C)cc2)C(=O)c2ccc(S(C)(=O)=O)cc2)cc1`, for which the Potency is 12.6 µM (active).
On to `COc1ccc(C(=O)C2CCCN(Cc3ccc4nonc4c3)C2)c(C)c1` (stereo not drawn), for which the activity, negative = inhibition was 88.2% [at 102 µM].
Same read-out and setting: the value for `Cc1ccc(C)c(N2CCN(C(=O)CCc3c(C)nc4c(c3C)c(=O)n(C)c(=O)n4C)CC2)c1` was 0.908%; that for `CCc1nc2c(cnn2-c2ccc(C)cc2)c(=O)n1-c1ccc(C)cc1` was 11.6%.
Regarding `CCC(C)N(C(=O)COC(=O)c1nc(Cl)ccc1Cl)C1CCS(=O)(=O)C1` (stereo not drawn), the “activity, negative = inhibition” value was -0.744% [at 0.501 µM].
On to `COc1ccc(N2CCN(Cc3nc4c(c(=O)[nH]c(=O)n4C)n3Cc3ccc(Cl)cc3)CC2)cc1`, for which the “activity, negative = inhibition” value was -33.5%.
Turning to `Cc1nc2ccccc2c(-c2ccccc2)c1C(=O)c1ccccc1`, the “activity, negative = inhibition” value was 1.18%.
In the case of `Cc1ccc(Cl)cc1-c1ccc(/C=N/n2cnnc2)o1`, the “activity, negative = inhibition” value was 14.3%.
As for `CCS(=O)(=O)C1=NSC2=NC(=O)/C(=C\c3cc(C)n(-c4cccc(OC)c4)c3C)C(=N)N21`, the “activity, negative = inhibition” value was 8.92%.
Regarding `O=C(CN1C(=O)COc2ccccc21)Nc1ccc(F)cc1`, the Potency is 31.6 µM (active).
Take `CCc1c(C)sc(NC(=O)c2ccc(Br)o2)c1C(=O)OC`: the “activity, negative = inhibition” value was 34.2%.
With `O=C(NC1CCCCC1)c1ccc2c(c1)N(Cc1ccc(Cl)cc1)C(=O)c1ccccc1S2=O` (stereo not drawn), the “activity, negative = inhibition” value is 4.83%.
On the same count and under the same terms, the value for `CC(=O)c1ccc(Oc2cc(C)nc(-n3nc(C)cc3C)n2)cc1` was -3.88%.
On the same count and under the same terms, the figure for `CCCN(CCC)C(=O)C1CCCN(c2ncnc3c2nc2n3CCCCC2)C1` (stereo not drawn) is 4.45%; for `Cc1ccccc1NC(=O)C(C)OC(=O)CCC(=O)N(CC(C)C)c1c(N)n(CC(C)C)c(=O)[nH]c1=O` (stereo not drawn) it is -28.5%.
Take `C/C(=N\NC(=S)NC1CCCCC1)c1ccc(C)o1`: the Potency is 50.1 µM (active).
For the molecule `COc1ccc(C)cc1-n1nnnc1SCc1nc2ccccc2c(=O)[nH]1`, the “activity, negative = inhibition” value was -44% [at 102 µM].
Consider `O=C(O)c1ccccc1-c1ccccc1C(=O)Nc1ccccc1Br`, for which the “activity, negative = inhibition” value is 36.7% [at 102 µM].
Consider `O=C(CN1CCN(c2ccccc2O)CC1)NC(=O)NCc1ccccc1`, for which the “activity, negative = inhibition” value is -1.41% [at 12.7 µM].
Take `COc1ccc(-c2nc3c4ccccc4n(CC(=O)Nc4ccc(C(C)=O)cc4)c(=O)n3n2)cc1`: the “activity, negative = inhibition” value was -0.383%.
Regarding `CC(C)(C)OC(=O)NCCCCCNC(=O)c1[nH]cnc1C(=O)Nc1nccs1`, the “activity, negative = inhibition” value was 3.9% [at 0.501 µM].
For the molecule `COCCCNCC(=O)Nc1sc(C)c(C)c1C(=O)OC`, the Potency is 1 µM (active).
Take `COC(=O)c1ccc(OC)c(Cn2c(=O)n(Cc3ccccc3)c(=O)c3c2c2cc(OC)ccc2n3C)c1`: the “activity, negative = inhibition” value was 3.08%.
The same measure, in the same setting: the figure for `CCOCCCNC(=O)C(NC(=O)Cc1c[nH]c2ccccc12)c1ccc(OC)cc1` (stereo not drawn) is -26.9% [at 102 µM]; for `C=CCn1c(CNC(=O)c2ccco2)nnc1SCC(=O)c1ccc(OC)cc1` it is 12.4% [at 102 µM].
Regarding `CCn1c(=O)c2ccccc2n(CC(=O)N2CCCc3ccccc32)c1=O`, the activity, negative = inhibition is -7.66% [at 0.501 µM].
Consider `CCOc1ccc(CN2CCCN(C)CC2)cc1`, for which the Potency was 10 µM (active).
For `COc1ccccc1OCc1nc2ccccc2s1`, the “activity, negative = inhibition” value was 17.1% [at 12.7 µM].
As to `O=C(Nc1ccccc1N1CCN(C(=O)c2ccccc2)CC1)c1ccco1`, the “activity, negative = inhibition” value is -3.56% [at 102 µM].
As for `N#CC(C(=O)c1ccc(S(=O)(=O)N2CCCCCC2)cc1)c1nc2ccccc2[nH]1` (stereo not drawn), the “activity, negative = inhibition” value was 25.8% [at 102 µM].
For `CCN(CC)CCN(C(=O)c1cccc([N+](=O)[O-])c1)c1nc2ccc(OC)cc2s1`, the Potency is 50.1 µM (active).
With `CCC1=Nc2cc(C(=O)NCCCOC(C)C)ccc2Sc2ccc(C)cc21`, the “activity, negative = inhibition” value was 1.84%.
For the molecule `Cc1cc(C(=O)COc2ccccc2Cl)c(C)n1C1CC1`, the activity, negative = inhibition is 15.7% [at 0.501 µM].
Still for that read-out and setting: the figure for `Cc1ccc2nc(CNC(=O)c3ccccc3)[nH]c2c1` is -1.03%.
Consider `Cc1csc2nc(COC(=O)c3cccc(N(C)C)c3)cc(=O)n12`, for which the “activity, negative = inhibition” value was 3.53% [at 2.33 µM].
As to `CC(=O)Cn1cnc2c(cnn2-c2ccccc2)c1=O`, the “activity, negative = inhibition” value is 1.7% [at 102 µM].
`Cc1cccc(Oc2c([N+](=O)[O-])c(=O)n(C)c3ccccc23)c1`: the Potency was 44.7 µM (active).
Consider `COC(=O)CN1C(=O)CSc2ccc(S(=O)(=O)Nc3cc(C)ccc3C)cc21`, for which the “activity, negative = inhibition” value was -6.35%.
Consider `Cc1ccc(C)c(Cn2c(C)c(CNCc3ccc(F)cc3)c(C(=O)O)c2C)c1`, for which the “activity, negative = inhibition” value is -2.85%.
Turning to `CCOc1ccc2[nH]c(=O)c(C(c3nnnn3CCOC)N3CCOCC3)cc2c1` (stereo not drawn), the “activity, negative = inhibition” value was 8.47% [at 2.33 µM].
Take `S=c1[nH]nc(-c2cccnc2)n1/N=C/C(Cl)=C\c1ccccc1`: the Potency was 0.891 µM (active).
Turning to `O=C(CSc1ncnc2sccc12)N1CCN(C(=O)c2cccs2)CC1`, the “activity, negative = inhibition” value is 14% [at 12.7 µM].
Consider `Cc1c(NC(=O)CSc2nnc(-c3cccnc3)n2N)c(=O)n(-c2ccccc2)n1C`, for which the “activity, negative = inhibition” value is 24.5% [at 12.7 µM].
In the case of `COc1ccc(-c2c(C)c3ccc(O)c(CN4CCN(C)CC4)c3oc2=O)cc1OC`, the “activity, negative = inhibition” value is 6.72%.
Consider `O=C(C1CCN(Cc2ccc(Cl)cc2)CC1)N1CCN(Cc2ccc3c(c2)OCO3)CC1`, for which the Potency is 8.91 µM (active).

These data come from PubChem BioAssay AID504332 (National Center for Advancing Translational Sciences (NCATS), 2011).
